According to PubChem BioAssay AID1159580 (chemical genetic matrix, 2015):
Where “and” joins values, the source holds several entries; their conditions need not be identical. Equal values may be shown once. The whole screen tested about 5,500 compounds, of which about 2,000 (36%) were called active. Another 18% or so got no clear call; they are omitted. Rule as the data show it: active = normalized growth mostly below about 0.91 (no sharp cut-off); inconclusive = no clear call, values can overlap the other calls; inactive = mostly above about 0.92. This is one part of the list.

Assay: chemical genetic growth profiling, strain panel (AID 1159580);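 also: tested at 20 µM; growth read once vehicle control cultures reached saturation at 30 °C; 1 = growth at the plate median or of vehicle wells; lower values mean less growth of the strain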
Details: S. cerevisiae deletion strains, growth OD

Measured: normalized growth

COc1ccc2c(c1OC)C(=O)O[C@@H]2[C@H]1c2cc3c(cc2CCN1C)OCO3
inactive: locus YAL013W, strain DEP1, hits give low values 1.03 | locus YAL021C, strain ccr4, hits give low values 1.01 | locus YAL026C, strain drs2, hits give low values 0.993 | locus YAL030W, strain snc1, hits give low values 0.991 | locus YBL061C, strain skt5, hits give low values 0.992 | locus YBR009C, strain hhf1, hits give low values 0.984 | locus YBR021W, strain FUR4, hits give low values 1.04 | locus YBR023C, strain chs3, hits give low values 0.987 | locus YBR171W, strain sec66, hits give low values 1 | locus YBR229C, strain ROT2, hits give low values 1.01 | locus YBR231C, strain swc5, hits give low values 0.989 | locus YBR279W, strain paf1, hits give low values 0.992 | locus YCL011C, strain gbp2, hits give low values 0.996 | locus YCL016C, strain dcc1, hits give low values 0.974 | locus YCL029C, strain bik1, hits give low values 1.02 | locus YCL061C, strain MRC1, hits give low values 0.995 | locus YCL069W, strain vba3, hits give low values 1 | locus YCR088W, strain abp1, hits give low values 0.997 | locus YDL005C, strain med2, hits give low values 0.997 | locus YDL035C, strain GPR1, hits give low values 1.03 | locus YDL040C, strain nat1, hits give low values 0.991 | locus YDL074C, strain BRE1, hits give low values 1.03 | locus YDL101C, strain DUN1, hits give low values 1.01 | locus YDL134C, strain PPH21, hits give low values 1.01 | locus YDL185W, strain tfp1, hits give low values 1.03 | locus YDL192W, strain arf1, hits give low values 1.02 | locus YDR001C, strain nth1, hits give low values 1 | locus YDR069C, strain doa4, hits give low values 0.981 | locus YDR101C, strain arx1, hits give low values 1.01 | locus YDR137W, strain rgp1, hits give low values 0.969 | locus YDR150W, strain NUM1, hits give low values 1.02 | locus YDR159W, strain sac3, hits give low values 0.991 | locus YDR162C, strain NBP2, hits give low values 1.02 | locus YDR195W, strain ref2 0.985 | locus YDR297W, strain sur2, hits give low values 0.985 | locus YDR318W, strain mcm21, hits give low values 1.03 | locus YDR334W, strain swr1, hits give low values 0.998 | locus YDR335W, strain msn5, hits give low values 0.989 | locus YDR388W, hits give low values 1.02 | locus YDR392W, strain spt3, hits give low values 0.929 | locus YDR502C, strain sam2, hits give low values 1.01 | locus YEL003W, strain gim4, hits give low values 1.01 | locus YEL037C, strain rad23, hits give low values 1 | locus YEL061C, strain CIN8 (second series), hits give low values 1.01 | locus YEL061C, strain CIN8, hits give low values 1.01 | locus YER015W, strain faa2, hits give low values 0.974 | locus YER016W, strain bim1, hits give low values 0.991 | locus YER110C, hits give low values 1.03 | locus YER111C, strain swi4, hits give low values 1.01 | locus YER155C, strain BEM2 (second series), hits give low values 0.995 | locus YER155C, strain BEM2, hits give low values 1.02 | locus YER167W, strain BCK2, hits give low values 1.04 | locus YFR010W, strain ubp6, hits give low values 1.01 | locus YGL078C, strain dbp3, hits give low values 1.03 | locus YGL086W, strain mad1, hits give low values 1.03 | locus YGL167C, strain pmr1, hits give low values 0.984 | locus YGL173C, strain kem1, hits give low values 0.993 | locus YGL227W, strain vid30, hits give low values 0.994 | locus YGL240W, strain doc1, hits give low values 0.958 | locus YGL248W, strain PDE1, hits give low values 1.02 | locus YGL253W, strain hxk2, hits give low values 0.999 | locus YGR078C, strain PAC10, hits give low values 1.01 | locus YGR135W, strain pre9, hits give low values 1.01 | locus YGR229C, strain SMI1, hits give low values 1.03 | locus YGR252W, strain gcn5, hits give low values 1.06 | locus YHR013C, strain ard1, hits give low values 0.965 | locus YHR027C, strain rpn1, hits give low values 1.01 | locus YHR030C, strain SLT2, hits give low values 1.02 | locus YHR079C, strain IRE1 (second series), hits give low values 1.02 | locus YHR079C, strain IRE1, hits give low values 0.995 | locus YHR094C, strain hxt1, hits give low values 1.02 | locus YHR129C, strain ARP1, hits give low values 1.02 | locus YHR142W, strain chs7, hits give low values 1.01 | locus YHR200W, strain rpn10, hits give low values 1.01 | locus YIL066C, strain RNR3, hits give low values 1.02 | locus YIL073C, strain SPO22, hits give low values 1.11 | locus YIL125W, strain kgd1, hits give low values 1.02 | locus YIR030C, strain dcg1, hits give low values 1.01 | locus YJL092W, strain hpr5, hits give low values 0.999 | locus YJL095W, strain BCK1 (second series), hits give low values 0.996 | locus YJL095W, strain BCK1, hits give low values 1.01 and 1 | locus YJL115W, strain asf1, hits give low values 0.997 | locus YJL129C, strain trk1, hits give low values 1.02 | locus YJL134W, strain LCB3, hits give low values 1.01 | locus YJL154C, strain vps35, hits give low values 0.999 | locus YJL164C, strain tpk1, hits give low values 0.984 | locus YJL166W, strain qcr8, hits give low values 0.975 | locus YJL168C, strain set2, hits give low values 1.01 | locus YJL187C, strain SWE1 (second series), hits give low values 1.02 | locus YJL187C, strain SWE1, hits give low values 0.988 | locus YJR043C, strain POL32, hits give low values 1.06 | locus YJR066W, strain TOR1, hits give low values 0.975
